Test results as given in PubChem BioAssay AID1159580 (chemical genetic matrix, 2015).
Where “and” joins values, the source holds several entries; their conditions need not be identical. Equal entries are not always repeated. Out of some 5,500 compounds screened, about 2,000 (36%) were called active. Inconclusive results (about 18%) are left out. Cut-off read from the data, not from the text of the source: active = normalized growth mostly below about 0.91 (no sharp cut-off); inconclusive = no clear call, values can overlap the other calls; inactive = mostly above about 0.92. The list shows a part of the results.

Experiment: chemical genetic growth profiling, strain panel (AID 1159580);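 note: tested at 20 µM; growth read once vehicle control cultures reached saturation at 30 °C; 1 = growth at the plate median or of vehicle wells; lower values mean less growth of the strain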
Settings: S. cerevisiae deletion strains, growth OD

Measured: normalized growth

CC1[C@H](C)OC(=O)CC(O)CC(O)CC(O)CCC(O)C(O)C[C@]2(O)CC(O)C(C(=O)O)C(CC(OC3O[C@H](C)[C@@H](O)[C@H](N)[C@@H]3O)/C=C/C=C/C=C/C=C/CC/C=C/C=C/[C@H](C)[C@H]1O)O2 (stereo partly specified)
inactive: locus YBL061C, strain skt5, active compounds read low 0.931 | locus YBR023C, strain chs3, active compounds read low 0.918 | locus YBR279W, strain paf1, active compounds read low 0.982 | locus YCL016C, strain dcc1, active compounds read low 0.971 | locus YDL005C, strain med2, active compounds read low 0.953 | locus YDL040C, strain nat1, active compounds read low 0.995 | locus YDR137W, strain rgp1, active compounds read low 0.914 | locus YDR159W, strain sac3, active compounds read low 1.04 | locus YDR392W, strain spt3, active compounds read low 1.11 | locus YER016W, strain bim1, active compounds read low 0.961 | locus YER111C, strain swi4, active compounds read low 0.959 | locus YGL167C, strain pmr1, active compounds read low 0.996 | locus YIL073C, strain SPO22, active compounds read low 0.987 | locus YJL095W, strain BCK1 (second series), active compounds read low 0.994 | locus YJL154C, strain vps35, active compounds read low 0.985
active: locus YAL013W, strain DEP1, active compounds read low 0.0554 | locus YAL021C, strain ccr4, active compounds read low 0.186 | locus YAL026C, strain drs2, active compounds read low 0.0661 | locus YAL030W, strain snc1, active compounds read low 0.824 | locus YBR009C, strain hhf1, active compounds read low 0.557 | locus YBR021W, strain FUR4, active compounds read low 0.369 | locus YBR171W, strain sec66, active compounds read low 0.0858 | locus YBR229C, strain ROT2, active compounds read low 0.206 | locus YCL011C, strain gbp2, active compounds read low 0.223 | locus YCL029C, strain bik1, active compounds read low 0.425 | locus YCL069W, strain vba3, active compounds read low 0.849 | locus YCR088W, strain abp1, active compounds read low 0.0729 | locus YDL035C, strain GPR1, active compounds read low 0.0678 | locus YDL074C, strain BRE1, active compounds read low 0.144 | locus YDL101C, strain DUN1, active compounds read low 0.188 | locus YDL134C, strain PPH21, active compounds read low 0.592 | locus YDL185W, strain tfp1, active compounds read low 0.0687 | locus YDL192W, strain arf1, active compounds read low 0.133 | locus YDR001C, strain nth1, active compounds read low 0.815 | locus YDR069C, strain doa4, active compounds read low 0.858 | locus YDR101C, strain arx1, active compounds read low 0.119 | locus YDR150W, strain NUM1, active compounds read low 0.0676 | locus YDR162C, strain NBP2, active compounds read low 0.0472 | locus YDR195W, strain ref2 0.466 | locus YDR297W, strain sur2, active compounds read low 0.828 | locus YDR318W, strain mcm21, active compounds read low 0.194 | locus YDR334W, strain swr1, active compounds read low 0.415 | locus YDR335W, strain msn5, active compounds read low 0.904 | locus YDR388W, active compounds read low 0.0675 | locus YDR502C, strain sam2, active compounds read low 0.0781 | locus YEL003W, strain gim4, active compounds read low 0.154 | locus YEL037C, strain rad23, active compounds read low 0.723 | locus YEL061C, strain CIN8 (second series), active compounds read low 0.815 | locus YEL061C, strain CIN8, active compounds read low 0.0554 | locus YER015W, strain faa2, active compounds read low 0.822 | locus YER110C, active compounds read low 0.188 | locus YER155C, strain BEM2 (second series), active compounds read low 0.633 | locus YER155C, strain BEM2, active compounds read low 0.122 | locus YER167W, strain BCK2, active compounds read low 0.0855 | locus YFR010W, strain ubp6, active compounds read low 0.137 | locus YGL078C, strain dbp3, active compounds read low 0.0582 | locus YGL086W, strain mad1, active compounds read low 0.124 | locus YGL173C, strain kem1, active compounds read low 0.799 | locus YGL227W, strain vid30, active compounds read low 0.061 | locus YGL240W, strain doc1, active compounds read low 0.537 | locus YGL248W, strain PDE1, active compounds read low 0.646 | locus YGL253W, strain hxk2, active compounds read low 0.44 | locus YGR078C, strain PAC10, active compounds read low 0.0638 | locus YGR135W, strain pre9, active compounds read low 0.0907 | locus YGR229C, strain SMI1, active compounds read low 0.0609 | locus YGR252W, strain gcn5, active compounds read low 0.385 | locus YHR013C, strain ard1, active compounds read low 1.35 [resistant] | locus YHR027C, strain rpn1, active compounds read low 0.77 | locus YHR030C, strain SLT2, active compounds read low 0.179 and 0.0985 | locus YHR079C, strain IRE1 (second series), active compounds read low 0.312 | locus YHR079C, strain IRE1, active compounds read low 0.102 | locus YHR094C, strain hxt1, active compounds read low 0.302 | locus YHR129C, strain ARP1, active compounds read low 0.129 | locus YHR142W, strain chs7, active compounds read low 0.658 | locus YHR200W, strain rpn10, active compounds read low 0.0755 | locus YIL066C, strain RNR3, active compounds read low 0.51 | locus YIL125W, strain kgd1, active compounds read low 0.0583 | locus YIR030C, strain dcg1, active compounds read low 0.182 | locus YJL092W, strain hpr5, active compounds read low 0.402 | locus YJL095W, strain BCK1, active compounds read low 0.567 and 0.099 | locus YJL115W, strain asf1, active compounds read low 0.887 | locus YJL129C, strain trk1, active compounds read low 1.2 [resistant] | locus YJL134W, strain LCB3, active compounds read low 0.372 | locus YJL164C, strain tpk1, active compounds read low 0.775 | locus YJL166W, strain qcr8, active compounds read low 0.789 | locus YJL168C, strain set2, active compounds read low 0.199 | locus YJL187C, strain SWE1 (second series), active compounds read low 0.168 | locus YJL187C, strain SWE1, active compounds read low 0.846 | locus YJR043C, strain POL32, active compounds read low 0.0611 | locus YJR066W, strain TOR1, active compounds read low 0.0213 | locus YJR075W, strain HOC1, active compounds read low 0.0672
